Data as given in the supplement of paper PMC10849652.
About 7,900 targets were measured; listed, in parts, are those with a hit and a random draw of the rest. About 0.6% of all pairs of compound and target were hits. Values without a mark were called inactive.

Assays:
Assay in all cases: log2 fold change, soluble protein after heating vs DMSO (PISA); higher = thermal stabilisation; K562 cells, 10 uM, 30 min; active = over 0.2 and 3.5 SD of the protein, either way, in both replicates (recomputed)
[1] = compound: NC(=O)Nc1cc(-c2cccc(F)c2)sc1C(=O)N[C@H]1CCCNC1
Summary of the method: (§1)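 For each measurement, 10 μM compound was applied for 30 min to K562 cells at 2×10^6 cells/mL. Aliquots were heated for 3 min across 48°C-58°C, pooled, and extracted in PBS with 0.5% NP-40 at 4°C; the supernatant after 21,000xg for 90 min was soluble protein. This was quantified by TMTpro 16plex LC-MS/MS with channel sums equalised, and thermal stability was reported relative to control samples from duplicates, on a log2 fold-change scale.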

[2] = compound: NC(=O)c1cnc(N[C@@H]2CCCC[C@@H]2N)nc1Nc1cccc(-n2nccn2)c1
Summary of the method: as §1

[3] = compound: NC1(c2ccc(-c3nc4ccn5c(=O)[nH]nc5c4cc3-c3ccccc3)cc2)CCC1
Summary of the method: as §1

[4] = compound: NCC(=O)Nc1ccc(-n2nc(C(F)(F)F)cc2-c2ccc3c(ccc4ccccc43)c2)cc1
Summary of the method: as §1

entinostat = compound: Nc1ccccc1NC(=O)c1ccc(CNC(=O)OCc2cccnc2)cc1 [entinostat]
Summary of the method: as §1

vorinostat = compound: O=C(CCCCCCC(=O)Nc1ccccc1)NO [vorinostat]
Summary of the method: as §1

citarinostat = compound: O=C(CCCCCCNC(=O)c1cnc(N(c2ccccc2)c2ccccc2Cl)nc1)NO [citarinostat]
Summary of the method: as §1

silmitasertib = compound: O=C(O)c1ccc2c(c1)nc(Nc1cccc(Cl)c1)c1ccncc12 [silmitasertib]
Summary of the method: as §1

[5] = compound: O=C1NC(=O)C(c2cnc3ccccn23)=C1c1cn2c3c(cc(F)cc13)CN(C(=O)N1CCCCC1)CC2
Summary of the method: as §1

[6] = compound: c1cc(OCCN2CCCCC2)cc(-c2n[nH]c3ccc(-c4nnc[nH]4)cc23)c1
Summary of the method: as §1

Chain of UniProt Q99653 (Q99653 whole entry, looked up): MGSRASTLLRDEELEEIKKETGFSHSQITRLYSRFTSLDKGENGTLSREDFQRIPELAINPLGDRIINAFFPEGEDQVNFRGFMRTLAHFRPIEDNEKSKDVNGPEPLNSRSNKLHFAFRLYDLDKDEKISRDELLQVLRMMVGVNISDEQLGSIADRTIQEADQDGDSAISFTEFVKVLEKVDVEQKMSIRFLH
Chain of UniProt Q86X95 (Q86X95 whole entry, looked up): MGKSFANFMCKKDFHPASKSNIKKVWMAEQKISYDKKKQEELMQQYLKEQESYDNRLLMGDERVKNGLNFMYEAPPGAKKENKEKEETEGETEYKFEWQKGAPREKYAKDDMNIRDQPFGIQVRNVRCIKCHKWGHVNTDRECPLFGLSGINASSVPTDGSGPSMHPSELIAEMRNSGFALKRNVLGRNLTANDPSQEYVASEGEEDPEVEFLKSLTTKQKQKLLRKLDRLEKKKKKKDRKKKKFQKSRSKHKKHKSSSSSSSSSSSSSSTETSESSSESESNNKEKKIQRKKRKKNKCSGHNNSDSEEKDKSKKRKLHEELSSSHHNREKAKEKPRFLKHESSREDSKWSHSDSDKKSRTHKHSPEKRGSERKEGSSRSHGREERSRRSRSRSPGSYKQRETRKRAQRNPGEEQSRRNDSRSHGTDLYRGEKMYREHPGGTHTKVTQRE
Chain of UniProt Q69YH5 (Q69YH5 whole entry, looked up): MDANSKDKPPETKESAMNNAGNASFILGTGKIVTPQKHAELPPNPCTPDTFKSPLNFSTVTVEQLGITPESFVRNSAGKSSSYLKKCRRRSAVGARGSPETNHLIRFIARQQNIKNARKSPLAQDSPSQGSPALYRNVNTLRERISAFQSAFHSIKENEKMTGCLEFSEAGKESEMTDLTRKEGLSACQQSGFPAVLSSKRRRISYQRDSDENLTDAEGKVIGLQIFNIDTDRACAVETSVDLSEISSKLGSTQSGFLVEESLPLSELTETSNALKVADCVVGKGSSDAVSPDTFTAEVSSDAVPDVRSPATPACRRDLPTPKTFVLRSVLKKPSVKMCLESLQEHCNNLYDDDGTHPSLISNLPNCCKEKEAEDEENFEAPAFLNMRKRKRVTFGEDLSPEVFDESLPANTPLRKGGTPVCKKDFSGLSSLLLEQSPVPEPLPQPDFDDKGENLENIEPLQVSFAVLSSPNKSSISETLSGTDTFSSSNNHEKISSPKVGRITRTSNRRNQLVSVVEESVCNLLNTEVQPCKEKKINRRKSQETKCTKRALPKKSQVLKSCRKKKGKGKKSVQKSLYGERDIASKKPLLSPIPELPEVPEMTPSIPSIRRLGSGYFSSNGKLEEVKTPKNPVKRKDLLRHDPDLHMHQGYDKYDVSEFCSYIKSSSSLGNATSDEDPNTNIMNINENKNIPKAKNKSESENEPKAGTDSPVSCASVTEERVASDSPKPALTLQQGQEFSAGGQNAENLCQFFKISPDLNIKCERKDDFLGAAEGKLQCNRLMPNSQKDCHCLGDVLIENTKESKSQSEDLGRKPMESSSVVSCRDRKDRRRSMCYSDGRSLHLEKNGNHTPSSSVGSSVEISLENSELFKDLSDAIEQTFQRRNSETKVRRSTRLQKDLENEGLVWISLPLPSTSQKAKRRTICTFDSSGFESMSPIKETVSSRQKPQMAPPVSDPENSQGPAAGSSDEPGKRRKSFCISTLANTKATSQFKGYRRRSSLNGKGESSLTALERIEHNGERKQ
Chain of UniProt Q13555 (Q13555 whole entry, looked up): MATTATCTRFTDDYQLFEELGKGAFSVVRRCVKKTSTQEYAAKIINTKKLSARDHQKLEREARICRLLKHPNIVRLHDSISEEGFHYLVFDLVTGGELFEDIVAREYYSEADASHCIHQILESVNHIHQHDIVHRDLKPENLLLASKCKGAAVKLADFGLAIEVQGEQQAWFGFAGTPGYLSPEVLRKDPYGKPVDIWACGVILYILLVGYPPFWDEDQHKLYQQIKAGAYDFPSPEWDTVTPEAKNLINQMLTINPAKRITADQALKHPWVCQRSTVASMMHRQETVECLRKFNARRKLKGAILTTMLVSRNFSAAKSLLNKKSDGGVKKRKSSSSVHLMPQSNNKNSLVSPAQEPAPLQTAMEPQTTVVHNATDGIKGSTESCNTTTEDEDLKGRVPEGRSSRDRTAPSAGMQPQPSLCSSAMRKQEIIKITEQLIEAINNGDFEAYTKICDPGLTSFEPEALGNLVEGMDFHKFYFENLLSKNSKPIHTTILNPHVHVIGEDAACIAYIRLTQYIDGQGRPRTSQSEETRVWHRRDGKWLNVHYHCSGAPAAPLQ
Chain of UniProt Q6NZI2 (Q6NZI2 whole entry, looked up): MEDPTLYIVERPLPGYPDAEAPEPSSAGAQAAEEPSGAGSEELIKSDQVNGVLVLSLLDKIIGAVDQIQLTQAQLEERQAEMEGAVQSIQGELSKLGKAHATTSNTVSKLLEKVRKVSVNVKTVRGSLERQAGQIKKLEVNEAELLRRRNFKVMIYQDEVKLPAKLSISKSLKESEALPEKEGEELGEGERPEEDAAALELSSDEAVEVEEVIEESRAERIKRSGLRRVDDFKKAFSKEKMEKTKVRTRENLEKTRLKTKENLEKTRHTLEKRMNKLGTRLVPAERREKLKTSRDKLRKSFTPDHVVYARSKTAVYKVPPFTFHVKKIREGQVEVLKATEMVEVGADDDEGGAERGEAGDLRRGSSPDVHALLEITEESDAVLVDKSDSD
Chain of UniProt P21964 (P21964 whole entry, looked up): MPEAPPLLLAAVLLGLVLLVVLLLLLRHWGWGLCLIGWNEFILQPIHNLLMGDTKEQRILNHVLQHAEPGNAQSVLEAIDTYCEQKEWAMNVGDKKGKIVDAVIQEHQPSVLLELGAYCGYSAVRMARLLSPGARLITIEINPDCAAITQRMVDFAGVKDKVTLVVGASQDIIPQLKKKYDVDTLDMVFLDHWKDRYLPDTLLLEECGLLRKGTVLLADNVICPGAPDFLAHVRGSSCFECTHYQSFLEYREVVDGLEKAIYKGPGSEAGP
Chain of UniProt Q9UIV1 (Q9UIV1 whole entry, looked up): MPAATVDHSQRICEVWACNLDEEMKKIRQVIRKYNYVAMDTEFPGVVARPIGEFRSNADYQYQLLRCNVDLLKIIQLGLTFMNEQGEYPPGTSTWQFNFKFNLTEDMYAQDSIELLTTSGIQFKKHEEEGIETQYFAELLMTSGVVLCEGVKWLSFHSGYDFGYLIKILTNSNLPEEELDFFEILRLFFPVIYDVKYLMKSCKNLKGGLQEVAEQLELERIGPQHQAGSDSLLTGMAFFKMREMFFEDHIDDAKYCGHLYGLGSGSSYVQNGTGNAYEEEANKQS
Chain of UniProt O75794 (O75794 whole entry, looked up): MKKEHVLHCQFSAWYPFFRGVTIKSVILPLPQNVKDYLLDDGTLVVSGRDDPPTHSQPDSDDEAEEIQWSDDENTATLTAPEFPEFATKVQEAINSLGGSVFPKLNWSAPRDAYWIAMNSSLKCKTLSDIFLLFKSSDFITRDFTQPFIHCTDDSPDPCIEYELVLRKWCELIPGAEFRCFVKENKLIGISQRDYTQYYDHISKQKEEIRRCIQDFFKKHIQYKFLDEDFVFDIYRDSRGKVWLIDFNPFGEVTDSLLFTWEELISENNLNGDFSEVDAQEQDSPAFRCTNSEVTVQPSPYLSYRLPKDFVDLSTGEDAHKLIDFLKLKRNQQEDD
Chain of UniProt P42575 (P42575 whole entry, looked up): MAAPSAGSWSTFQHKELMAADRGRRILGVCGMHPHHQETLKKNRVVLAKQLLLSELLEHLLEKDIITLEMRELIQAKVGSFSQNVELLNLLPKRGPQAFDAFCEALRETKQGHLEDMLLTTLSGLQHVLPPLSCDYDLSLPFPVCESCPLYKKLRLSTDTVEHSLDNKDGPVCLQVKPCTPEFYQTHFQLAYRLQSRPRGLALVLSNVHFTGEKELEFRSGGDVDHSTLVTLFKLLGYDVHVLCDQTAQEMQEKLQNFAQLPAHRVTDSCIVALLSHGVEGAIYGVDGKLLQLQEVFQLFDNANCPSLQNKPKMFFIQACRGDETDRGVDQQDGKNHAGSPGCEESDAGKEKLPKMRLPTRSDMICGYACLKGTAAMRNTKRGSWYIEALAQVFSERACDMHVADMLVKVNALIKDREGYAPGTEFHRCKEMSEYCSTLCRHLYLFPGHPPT
Chain of UniProt Q9ULV3 (Q9ULV3 whole entry, looked up): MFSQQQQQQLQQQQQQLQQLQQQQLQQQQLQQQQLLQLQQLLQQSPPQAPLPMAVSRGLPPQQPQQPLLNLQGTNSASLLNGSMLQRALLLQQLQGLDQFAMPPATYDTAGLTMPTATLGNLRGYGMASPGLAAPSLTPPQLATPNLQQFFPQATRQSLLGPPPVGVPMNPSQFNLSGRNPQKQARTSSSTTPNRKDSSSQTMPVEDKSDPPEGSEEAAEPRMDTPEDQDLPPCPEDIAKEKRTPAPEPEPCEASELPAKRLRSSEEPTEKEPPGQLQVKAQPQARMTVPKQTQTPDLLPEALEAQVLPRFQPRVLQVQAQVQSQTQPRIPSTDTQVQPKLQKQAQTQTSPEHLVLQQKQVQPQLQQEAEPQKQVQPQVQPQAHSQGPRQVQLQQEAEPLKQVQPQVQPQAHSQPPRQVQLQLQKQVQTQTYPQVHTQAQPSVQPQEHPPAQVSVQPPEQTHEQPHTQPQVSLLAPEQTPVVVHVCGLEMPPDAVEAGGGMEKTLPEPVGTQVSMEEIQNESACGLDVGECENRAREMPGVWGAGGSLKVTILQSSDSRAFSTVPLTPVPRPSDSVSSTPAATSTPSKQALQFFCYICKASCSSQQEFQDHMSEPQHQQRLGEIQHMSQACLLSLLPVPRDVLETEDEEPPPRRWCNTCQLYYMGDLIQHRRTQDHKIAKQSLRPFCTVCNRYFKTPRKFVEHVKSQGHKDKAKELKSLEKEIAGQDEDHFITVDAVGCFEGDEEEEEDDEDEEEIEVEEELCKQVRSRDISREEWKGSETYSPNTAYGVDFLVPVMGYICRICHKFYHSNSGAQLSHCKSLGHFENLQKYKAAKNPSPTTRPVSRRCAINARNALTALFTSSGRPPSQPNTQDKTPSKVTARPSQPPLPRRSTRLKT
Chain of UniProt Q8NHZ8 (Q8NHZ8 whole entry, looked up): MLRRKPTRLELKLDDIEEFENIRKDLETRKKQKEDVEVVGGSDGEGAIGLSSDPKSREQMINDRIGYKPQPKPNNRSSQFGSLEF

Row | Target | log2 fold change [1] | log2 fold change [2] | log2 fold change [3] | log2 fold change [4] | log2 fold change (entinostat) | log2 fold change (vorinostat) | log2 fold change (citarinostat) | log2 fold change (silmitasertib) | log2 fold change [5] | log2 fold change [6]
1 | CDCA2 (UniProt Q69YH5) | -0.034 | -0.096 | -0.003 | 0.037 | -0.11 | 0 | -0.27 | 0.133 | 0.035 | 0.243
2 | CDC26 (UniProt Q8NHZ8) | 0.034 | 0.352 | 0.152 | 0.704 (active) | 0.097 | 0.019 | -0.025 | -0.003 | 0.007 | -0.003
3 | CDC123 (UniProt O75794) | -0.029 | 0.045 | -0.077 | -0.01 | 0.026 | 0.032 | 0.045 | -0.048 | 0.011 | -0.056
4 | CRKL (UniProt P46109) | -1.11 (active) | -0.019 | -0.015 | -0.005 | 0.004 | 0.023 | 0.005 | 0.066 | -0.031 | -0.064
5 | CIZ1 (UniProt Q9ULV3) | -0.031 | -0.087 | -0.053 | -0.022 | -0.032 | 0.036 | 0.023 | 0.026 | 0.074 | -0.045
6 | CASP2 (UniProt P42575) | -0.317 | -0.047 | -0.099 | 0.065 | 0.017 | 0.13 | 0.058 | 0.051 | -0.008 | -0.032
7 | CELF2 isoform 3 (UniProt O95319) | -0.047 | 0.009 | 0.017 | -0.017 | -0.048 | -0.044 | 0 | 0.051 | 0.102 | -0.021
8 | CIR1 (UniProt Q86X95) | 0.014 | 0.061 | 0.309 | 0.018 | 0 | -0.056 | 0.06 | 0.105 | 0.067 | 0.024
9 | CAVIN1 (UniProt Q6NZI2) | 0.034 | -0.07 | 0.046 | 0.074 | 0.008 | 0.004 | -0.004 | 0.041 | 0.108 | -0.087
10 | CNOT7 (UniProt Q9UIV1) | -0.053 | 0.039 | 0 | 0.028 | 0.091 | 0.152 | -0.12 | 0.12 | 0.032 | -0.089
11 | CA1 (UniProt P00915) | 0.01 | 0.011 | -0.013 | 0.012 | -0.011 | 0.221 (active) | 0.074 | 0.013 | -0.014 | -0.029
12 | CHP1 (UniProt Q99653) | -0.1 | 0.014 | -0.104 | 0.19 | -0.012 | -0.066 | 0.001 | 0.061 | -0.054 | 0.011
13 | COMT (UniProt P21964) | -0.052 | 0.356 (active) | -0.015 | -0.022 | -0.022 | -0.054 | 0.052 | -0.057 | -0.086 | 0.015
14 | CAMK2G isoform 6 (UniProt Q13555) | -0.306 | -0.033 | 0.038 | 0.057 | 0.119 | 0.119 | -0.02 | 0.158 | 0.177 | -0.053
